The text below walks through data of PubChem BioAssay AID2716 (Broad Institute, 2010).

Where “and” joins values, the source holds several entries; their conditions need not be identical. Equal values may be shown once. In all, about 320,000 compounds went through this assay and about 3,300 (1%) were called active. The full list was thinned out, with actives kept by preference. Values without a mark were called inactive.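 The calls were made as follows: active = every valid replicate shows activation above 250% relative to neutral control wells; inactive = the rest, any valid replicate at or below 250%.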

This assay can be described thus: yeast Mot1-301 growth rescue at high temperature, primary screen, SUMOylation pathway inhibitor project, S. cerevisiae, ATP luminescence, 38.5C (AID 2716).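 Also: OY570 slx delta 5 strain wells were the positive control but not used for scaling.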 As to conditions: S. cerevisiae Mot1-301 growth rescue, at 18.8 µM, hits give high values, percent above DMSO median, 100 means doubled.
With `Oc1c(Cl)cc(Cl)c(Cl)c1Cc1c(O)c(Cl)cc(Cl)c1Cl`, the growth rescue is 482% (active) and 481% (active).

In the case of `O=C(COc1ccccc1[N+](=O)[O-])N/N=C/c1ccc[nH]1`, the growth rescue was -23.4%.

In the case of `O=C(c1cccnc1)N1CCN(S(=O)(=O)c2cccs2)CC1`, the growth rescue was -2.05%.

For the compound `Cc1ccc(S(=O)(=O)C2(S(=O)(=O)c3ccc(C)cc3)CCCC2)cc1`, the growth rescue was -9.93%.

In the case of `Nc1nc(SCCOc2ccccc2)n[nH]1`, the growth rescue was -18.7%.

As for `CC(C)(C)c1cc(C(=O)NN)n(Cc2ccc(Cl)cc2Cl)n1`, the growth rescue is 207%.

On to `COc1ccccc1/C=C/C(=O)NC(=S)N1CCOCC1`, for which the growth rescue was 413% (active).

Turning to `O=C(CN1CCCC1)N1CCN(c2ccccc2)CC1`, the growth rescue is 0.51%.

`CCC(CO)Oc1cc(NCc2ccccc2)c2ncn(C3CCCC3)c2c1` (centres undefined): the growth rescue is 9.9%.

Consider `CC(=O)c1ccc(NC(=O)CSc2nc3ccccc3c(=O)n2CCCN2CCOCC2)cc1`, for which the growth rescue is -18.7%.

For the compound `O=c1c2ccccc2nnn1CSc1nnnn1-c1ccccc1`, the growth rescue was 0.362%.

Turning to `Cc1ccc(S(=O)(=O)N(C)C)cc1NC(=O)COC(=O)c1c(C)noc1C`, the growth rescue was 358% (active).

With `Cc1cccc(N2CCN(S(=O)(=O)c3ccc4[nH]c(=O)c(=O)[nH]c4c3)CC2C)c1` (centres undefined), the growth rescue is 2.34%.

As to `CCOc1ccc(N(CC)S(=O)(=O)c2cccc3nsnc23)cc1`, the growth rescue was 487% (active).

For the compound `NNC(=O)CNC(c1ccccc1)c1cc(Cl)ccc1NC(=O)c1ccccc1` (centres undefined), the growth rescue is -0.491%.

For `COCCNC(=O)C(c1ccc(O)cc1)N(C(=O)CCC(=O)Nc1nccs1)c1ccc(C)cc1` (centres undefined), the growth rescue is -11.3%.

In the case of `O=C(CN1CCCCC1)N1c2ccccc2Sc2ccc(C(F)(F)F)cc21`, the growth rescue was 1.37%.

On to `COc1cccc(/C=C(/CC(=O)Nc2ccc(N3CCOCC3)cc2)c2nc3ccccc3s2)c1`, for which the growth rescue was 766% (active).

For the compound `COc1ccc(OC)c(C(=O)NC(CC(N)=O)c2ccc(N3CCC(N4CCCCC4)CC3)c([N+](=O)[O-])c2)c1` (centres undefined), the growth rescue was -11.8%.

Regarding `Cc1cc(C)n(C(=O)c2ccc(S(=O)(=O)N3CCCC3)cc2)n1`, the growth rescue is 1400%.

For `CCN(C(=O)COC(=O)Cc1c(F)cccc1Cl)c1c(N)n(Cc2ccccc2)c(=O)[nH]c1=O`, the growth rescue was -1.24%.

Regarding `Cc1cc(C)cc(Oc2c(C(F)(F)F)oc3cc(OCC(=O)O)ccc3c2=O)c1`, the growth rescue was -7.69%.

As to `COCCCN1C(=O)c2ccc(C(=O)OCC(=O)NCc3ccccc3OC)cc2C1=O`, the growth rescue is -4.61%.

In the case of `CC1=CC(=O)C=CC1(C)C(Cl)(Cl)Cl` (centres undefined), the growth rescue was 385% (active).

Regarding `C=CC1=C(C(=O)O)N2C(=O)[C@@H](NC(=O)/C(=N/OCC(=O)O)c3csc(N)n3)[C@H]2SC1`, the growth rescue is 328% (active).

For `COc1ccc(Cl)cc1NC(=O)CNc1ccccc1F`, the growth rescue was 0.922%.

Turning to `O=C(NNS(=O)(=O)c1c(F)cc(F)c(Cl)c1F)C12CC3CC(CC(C3)C1)C2`, the growth rescue is 1720% (active).

Take `CCNc1nc(N)nc(-c2cc(Cl)ccc2OC)n1`: the growth rescue was 263% (active).

For the compound `COc1ccccc1CSc1ncc(-c2ccc([N+](=O)[O-])cc2)[nH]1`, the growth rescue was 1260% (active).

For `COc1ccc(NC(=O)c2cc3nc(-c4ccccc4)cc(C)n3n2)cc1OC`, the growth rescue was 50%.

As to `Cc1ccc(-n2c(SCC(=O)Nc3ccc4c(c3)OCO4)nnc2-c2ccccn2)cc1`, the growth rescue is -3.71%.

For the compound `Cc1sc2ncnc(Sc3nc4ccccc4s3)c2c1C`, the growth rescue was 512% (active).

Turning to `CCOc1ccc(N(CC(=O)NCCOc2ccccc2OC)S(=O)(=O)c2ccccc2)cc1`, the growth rescue was 0.484%.

As for `Cc1nc(SCC(=O)NC2CCCC2)[nH]c(=O)c1C`, the growth rescue was 4.8%.

In the case of `COc1cc(NC(=O)C2=CC(c3ccc(C)cc3)=NS(=O)(=O)N2C)cc(OC)c1OC`, the growth rescue is 18.9%.

With `Cc1ccsc1C1C(C#N)=C(N)OC2=C1C(=O)CC(C)C2` (centres undefined), the growth rescue was -1.54%.

Turning to `COc1cccc(CN(C)CC(=O)NCc2ccccc2Cl)c1OC`, the growth rescue was 10.7%.

Regarding `Cc1sc2nc(CSCC(=O)Nc3c(Cl)cccc3Cl)[nH]c(=O)c2c1C`, the growth rescue is 2.95%.

Take `Cc1c(Br)cc(C(=O)N2CCCCCC2)c(C)c1C`: the growth rescue was 15.2%.

For the compound `CCC/C=C(\CCC)C(NC(=O)Cc1ccccc1)c1ccc(C(=O)OC)cc1` (centres undefined), the growth rescue is -14.4%.

On to `Cc1ccc(CC2CC(=O)N(c3cc(C)ccc3C)C2=O)cc1` (centres undefined), for which the growth rescue was -12%.

Turning to `O=C(O)Cn1c(Cc2ccccc2)nc2ccccc21`, the growth rescue was -4.16%.

Turning to `O=C(Nc1ccccc1F)c1ccc2c(c1)OCO2`, the growth rescue was 3.63%.

As to `CC(=O)N1CCc2cc(Br)cc(S(=O)(=O)CCC(=O)Nc3c(C)n(C)n(-c4ccccc4)c3=O)c21`, the growth rescue was 461% (active).

For the compound `O=C(CCNC(=O)c1ccc(Cl)cc1)NC1CCCc2ccccc21` (centres undefined), the growth rescue was 118%.

On to `CC(C)NC(=O)Nc1cccc2c1O[C@@H](CN(C)S(=O)(=O)c1ccc(F)cc1)[C@@H](C)CN([C@H](C)CO)C2=O`, for which the growth rescue is -15.3%.

Take `O=C(NCCN1CCOCC1)/C(=C/c1ccc(F)cc1)NC(=O)c1ccccc1`: the growth rescue is 93.9%.

With `O=C(O)c1c(NC(=O)N2CCCC2)sc2c1CCCC2`, the growth rescue was 2.52%.

Take `Cc1ccc(S(=O)(=O)CCC(=O)OCC(=O)N(C)C2CCS(=O)(=O)C2)cc1` (centres undefined): the growth rescue is 366% (active).

With `COc1cc(NC(=O)CN(C)S(=O)(=O)c2ccc3nc(C)sc3c2)cc(OC)c1`, the growth rescue was -12.8%.

For `Nc1nonc1-n1nnc(C(=O)N/N=C/c2cc(Br)ccc2O)c1CSC1=NCCS1`, the growth rescue is -10.1%.

On to `Cc1ccc(CNC(=O)COC(=O)C2CCC2)cc1`, for which the growth rescue was -6.16%.

For the compound `COc1ccc(CNC(=O)c2cc(C(=O)C3CC3)c[nH]2)cc1`, the growth rescue is -7.94%.

Take `Cc1cc(C)nc(N/N=C/c2ccc([N+](=O)[O-])o2)n1`: the growth rescue is -7.8%.

As for `CC(=O)N1CCN(S(=O)(=O)c2ccc(C)c([N+](=O)[O-])c2)C1C(C)C` (centres undefined), the growth rescue is -18.3%.

As for `Cc1ccc2nc(-c3ccc(NC(=O)CN(C)S(=O)(=O)c4ccccc4)cc3)sc2c1`, the growth rescue is 574% (active).

Take `COc1ccccc1-c1c(C#N)c(N)nc2c1CCC2`: the growth rescue is -0.44%.

In the case of `CCOC(=O)C1CCN(C(=O)Cn2nc(C)c3c(C)n(-c4ccccc4)nc3c2=O)CC1`, the growth rescue was 34.9%.

For the compound `CSCCC(NC(=O)c1ccccc1)C(=O)N1CCCCCCC1` (centres undefined), the growth rescue was -4.42%.

On to `CCOC(=O)C1(Cc2cccc(OC)c2)CCCN(S(=O)(=O)c2cccnc2)C1` (centres undefined), for which the growth rescue was 568% (active).

Take `O=C(CN1C(=O)NC2(CCCC2)C1=O)Nc1ccc(F)c(F)c1F`: the growth rescue is -3.83%.

As for `COC(=O)c1cc2occc2n1Cc1nc(-c2ccccc2C)oc1C`, the growth rescue is 611% (active).

Take `O=C(CCCCCN1C(=O)c2cccc3cccc(c23)C1=O)NCc1ccco1`: the growth rescue was -8.72%.

With `CC(Sc1ncnc2c1cnn2-c1ccccc1)C(=O)Nc1ccc(N2CCOCC2)cc1` (centres undefined), the growth rescue was -16.6%.

With `COc1ccccc1CNS(=O)(=O)c1cc2c3c(c1)CCC(=O)N3CCC2`, the growth rescue is -12.2%.

Turning to `Cc1ccc(OCC(=O)NC(C)c2ccccc2)cc1C` (centres undefined), the growth rescue was -6.93%.

On to `COc1ccc(C(=O)COC(=O)CN2C(=O)C3CC=CCC3C2=O)c(OC)c1` (centres undefined), for which the growth rescue was 9.86%.

Turning to `COc1cccc(NC(=O)CC2C(=O)NCCN2C(=S)Nc2ccc(F)cc2)c1` (centres undefined), the growth rescue was 3.83%.

In the case of `O=C(O)Cc1ccc(-c2ccccc2)cc1`, the growth rescue was 403% (active).

For the compound `CC1CC2=C(CC1/C=N/NC(N)=S)C(C)(C)CCC2` (centres undefined), the growth rescue was 94.7%.

As for `COc1ccc(CCNC(=O)COC(=O)C2CC2C)cc1` (centres undefined), the growth rescue was 4.29%.

Take `COc1cc2ccccc2cc1C(=O)Nc1ccc(N2CCOCC2)cc1`: the growth rescue was 4.29%.

With `O=C(O)CCCCCCCCCC[n+]1ccccc1`, the growth rescue is 17.1%.

For `CN(/C(=N/S(=O)(=O)c1cccs1)c1ccccc1)c1ccc(O)cc1`, the growth rescue is 313%.

Regarding `COc1ccc([N+](=O)[O-])cc1N(CC(=O)Nc1ccccc1C(=O)N1CCOCC1)S(C)(=O)=O`, the growth rescue was -10.4%.

Turning to `COCCn1c(Cc2cccn2C)nnc1SCC(=O)Nc1nccs1`, the growth rescue was 2.9%.

For `CNC(=O)c1cccc2nc3ccccc3nc12`, the growth rescue is 16%.

Take `COc1ccc(S(=O)(=O)NC(C)C(=O)Nc2cccc([N+](=O)[O-])c2)cc1` (centres undefined): the growth rescue was -16.6%.

`O=C(COc1ccc2c3c(c(=O)oc2c1)CCCC3)NCC(O)c1ccccc1` (centres undefined): the growth rescue is 1.8%.

As for `Cc1nc(-c2nnc(SCC(=O)Nc3cc(C(F)(F)F)cc(C(F)(F)F)c3)n2C)cs1`, the growth rescue was 16.5%.

As to `CN1C(=O)CC(c2ccccc2)C1=O` (centres undefined), the growth rescue was 8.06%.

`COC(=O)c1c(-c2cccs2)csc1NC(=O)CSc1ncnc2sc(C)c(C)c12`: the growth rescue is -4.24%.

Take `CC1CN(C(=S)Nc2cccc(F)c2)CC(C)O1` (centres undefined): the growth rescue is -11.7%.

Take `Cc1ccc(CN2CCCOCCS2(=O)=O)cc1`: the growth rescue was -17.5%.

`COc1cccc(CNCc2ccc3c(c2)OCO3)c1`: the growth rescue was -12.1%.

Consider `CN(NC(=O)c1ccccc1F)c1nc(C(F)(F)F)nc2ccccc12`, for which the growth rescue was 658% (active).

`Cc1cc(NC(=O)CSc2ncc(C(F)(F)F)cc2Cl)no1`: the growth rescue was 6.57%.

In the case of `O=C(Nn1cnnc1)c1cc(Cl)ccc1Cl`, the growth rescue is 4.55%.

As for `COC(=O)c1cc2n(n1)CCCNC2=O`, the growth rescue is 0.35%.

Take `CCOC(=O)c1c(S(=O)(=O)Nc2cccc(Cl)c2)c(C)n(C)c1C`: the growth rescue was -7.89%.

Take `Cc1cccc(N(C(=O)c2ccc(CN3CCOCC3)o2)C(C(=O)NC2CCCCC2)c2ccc(F)cc2)c1` (centres undefined): the growth rescue was 647% (active).

As to `CCOC(=O)CCc1c(C)c(C#N)c2[nH]c3ccccc3n2c1=O`, the growth rescue is -0.685%.

Take `O=C(COc1ccc([N+](=O)[O-])cc1Cl)Nn1cnnc1`: the growth rescue is 88.2%.

For `CCCCNC(=O)Cn1nc(C)c(S(=O)(=O)N2CCOCC2)c1C`, the growth rescue was -1.53%.
